Bioassay records deposited in PubChem by several laboratories.
Most compounds without a hit are left out; they make up all but 4.1% or so of the library.
Beta apoptosis: beta cell apoptosis inhibition | INS-1E cytokine-induced death, ATP luminescence, 48 h; percent of positive-control rescue, neutral wells zero | protection from apoptosis, % (concentration not given with the values) | hit rate 0.8% among 300,000 | AID 435005;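 active = Every replicate reaches about 75%, or at least half do and their mean reaches it too, limit read from the data; inconclusive = At least half of replicates reach the limit but their mean does not; inactive = Under half of replicates reach the limit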;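 also: higher means more ATP so stronger rescue from cytokine killing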
Bfl-1 A1 inh: inhibitors of the anti-apoptotic protein A1, read as caspase activation. MEF A1-2A-BIM cells, Caspase-Glo 3/7 luminescence, 3 h; percent of clofoctol response, vehicle zero. caspase activation, % (test concentration not listed). hit rate 0.066% among 330,000. AID 2462;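 active = over half of replicate activation scores above 10%, or exactly half above 10 with the replicate mean above 10; inconclusive = replicate mean below 10 yet half the replicates above 10; inactive = over half of replicates below 10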
aSyn UTR inh: MLPCN primary screen, SNCA 5' untranslated region; inhibition, % (tested at 7.5 µM); AID 1813; alpha-synuclein 5'UTR reporter, inhibitor activity; hit rate 0.82% among 300,000; in the data active = inhibition above about 60%; inconclusive = no clear call, values can overlap the other calls;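 also: H4 neuroglioblastoma cells stably carrying SNCA 5'UTR luciferase fusion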
CSC inhib: cancer stem cell inhibition | cancer stem cell-like cells viability, luminescence | inhibition, % at 7.5 µM | hit rate 1.1% among 300,000 | AID 2717; in the data active = inhibition above about 75%; inconclusive = no clear call, values can overlap the other calls; tested in HMLE shEcad cells
Mdm2-MdmX inh: disrupts the human Mdm2-MdmX interaction; O15151+Q00987; SaOS-2 split-luciferase Mdm2/MdmX complementation, luminescence; inhibition, % at 8 µM; hit rate 3% among 330,000; AID 485346;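 active = inhibition of at least 50% at 8 µM in the primary screen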
Mdm2 MdmX conf: human Mdm2/MdmX binding inhibition, confirmed; shares compounds with Mdm2-MdmX inh; luminescent assay; inhibition, % at 8 µM; hit rate 55% among 10,000; AID 489028; in the data active = inhibition above about 40%
Full FLuc ctr: full-length luciferase inhibition in Mdm2/MdmX counter-screen; shares compounds with Mdm2-MdmX inh; SaOS-2 full-length luciferase counterscreen, luminescence; inhibition, % at 8 µM; hit rate 77% among 6,200;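 active = mean inhibition at 8 µM reaching about 37%, which flags the compound as non-specific, limit read from the data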;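 also: p53-null SaOS-2 cells with luciferase driven by a doxycycline-inducible promoter; compound on cells about two nights before reading with doxycycline added after day one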
A number is an active result.

CCOC(=O)c1nnc(-c2ccc(C)cc2)nc1Oc1ccccc1Cl was read as Beta apoptosis inactive, Bfl-1 A1 inh inactive, aSyn UTR inh inactive, Mdm2-MdmX inh 51 and Mdm2 MdmX conf inactive.
CC(=O)Nc1ccc(-c2cc(-c3ccc(NC(C)=O)cc3)nc(-c3ccccc3)n2)cc1 was read as Beta apoptosis inactive, Bfl-1 A1 inh inactive, aSyn UTR inh inactive, CSC inhib inactive, Mdm2-MdmX inh 58.5 and Mdm2 MdmX conf inactive.
COc1ccc(CCNC(=O)COC(=O)c2cc(=O)[nH]c3ccccc23)cc1 was read as Beta apoptosis inactive, Bfl-1 A1 inh inactive, CSC inhib inactive and Mdm2-MdmX inh inactive.
For Nc1ncnc2c1ncn2C1CCCO1 (centres undefined) the results were Beta apoptosis inactive, Bfl-1 A1 inh inactive, CSC inhib inactive and Mdm2-MdmX inh inactive.
CCCN1CCc2c(sc(NC(=O)c3ccc(S(=O)(=O)N4CCN(C(=O)OCC)CC4)cc3)c2C(N)=O)C1 was read as Bfl-1 A1 inh inactive, aSyn UTR inh inactive, CSC inhib inactive and Mdm2-MdmX inh inactive.
NS(=O)(=O)c1ccc(CCNC(=S)NC(=O)c2ccccc2Br)cc1 was read as Beta apoptosis inactive, Bfl-1 A1 inh inactive, CSC inhib inactive and Mdm2-MdmX inh inactive.
Screening O=C(O)CC12CC3CC(C1)CC(n1ncc(NCc4ccco4)c(Cl)c1=O)(C3)C2 returned Beta apoptosis inactive, Bfl-1 A1 inh inactive, aSyn UTR inh inactive, CSC inhib inactive and Mdm2-MdmX inh inactive.
Screening O=C(Cn1nnc(-c2ccccc2NC(=O)c2ccco2)n1)Nc1ccccc1 returned Beta apoptosis inactive, Bfl-1 A1 inh inactive, aSyn UTR inh inactive, Mdm2-MdmX inh 76, Mdm2 MdmX conf 41 and Full FLuc ctr 64.
For COc1ccccc1-c1nc(S(=O)(=O)c2ccccc2)c(N2CCOCC2)o1 the results were Beta apoptosis inactive, Bfl-1 A1 inh inactive, aSyn UTR inh inactive, CSC inhib inactive and Mdm2-MdmX inh inactive.
Cc1ccc(NS(=O)(=O)c2ccc(Cl)c(NC(=S)NC(=O)C3CCCCC3)c2)cc1Cl was read as Beta apoptosis 101.6, Bfl-1 A1 inh inactive, aSyn UTR inh inactive, CSC inhib 106.0, Mdm2-MdmX inh 71.7 and Mdm2 MdmX conf inactive.
`COC(=O)c1ccccc1NC(=O)C12CC3CC(C1)CC(n1cnc(Cl)n1)(C3)C2` gave Beta apoptosis inactive, Bfl-1 A1 inh inactive, aSyn UTR inh inactive, CSC inhib inactive and Mdm2-MdmX inh inactive.
COc1ccc(C(=O)NC(=S)NNC(=O)c2cnccn2)cc1 was read as Beta apoptosis 77, Bfl-1 A1 inh inactive, aSyn UTR inh inactive, CSC inhib 88, Mdm2-MdmX inh 64, Mdm2 MdmX conf 57 and Full FLuc ctr 41.
For Cn1ncc2c(Nc3cccc([N+](=O)[O-])c3)ncnc21 the results were Beta apoptosis inactive, Bfl-1 A1 inh inactive, aSyn UTR inh inactive, CSC inhib inactive and Mdm2-MdmX inh inactive.
CCOc1ccc(Nc2nnc(SCc3nc4ccccc4c(=O)[nH]3)s2)cc1 was read as Beta apoptosis inactive, Bfl-1 A1 inh inactive, aSyn UTR inh inactive, CSC inhib inactive, Mdm2-MdmX inh 63 and Mdm2 MdmX conf inactive.
Screening Cc1ccc(C)c(C(=O)Nc2cc(C)nn2-c2nc(C)cc(C)n2)c1 returned Beta apoptosis inactive, Bfl-1 A1 inh inactive, aSyn UTR inh inactive, CSC inhib inactive, Mdm2-MdmX inh 57, Mdm2 MdmX conf inactive and Full FLuc ctr 60.
`Cc1nn2c(NCc3ccccn3)cc(C(C)(C)C)nc2c1-c1ccccc1` gave Beta apoptosis inactive, Bfl-1 A1 inh inactive, aSyn UTR inh inactive, CSC inhib inactive, Mdm2-MdmX inh 62 and Mdm2 MdmX conf inactive.
COc1cccc(CN(Cc2ccccc2F)S(=O)(=O)c2ccc(S(=O)(=O)NCc3ccccc3)cc2)c1 was read as Beta apoptosis inactive, Bfl-1 A1 inh inactive, aSyn UTR inh inactive, CSC inhib inactive, Mdm2-MdmX inh 51.7 and Mdm2 MdmX conf inactive.
Nc1c(C(=O)CSc2nc(-c3ccccc3)cs2)c(=O)[nH]c(=O)n1C1CC1 was read as Beta apoptosis inactive, Bfl-1 A1 inh inactive, CSC inhib inactive and Mdm2-MdmX inh inactive.
Screening CC(=O)Nc1cccc(C(=O)OCC(=O)N2CCC(c3ccccc3)=N2)c1 returned Beta apoptosis inactive, Bfl-1 A1 inh inactive, aSyn UTR inh inactive, CSC inhib inactive and Mdm2-MdmX inh inactive.
`COc1cc2nc(SCC(=O)NCc3ccco3)n(Cc3ccc(Cl)cc3)c(=O)c2cc1OC` gave Beta apoptosis inactive, Bfl-1 A1 inh inactive, aSyn UTR inh inactive, Mdm2-MdmX inh 78 and Mdm2 MdmX conf inactive.
COc1ccc(OC)c(NC(=O)COC(=O)CCc2ccc(S(=O)(=O)N3CCOCC3)cc2)c1 was read as Beta apoptosis inactive, Bfl-1 A1 inh inactive and Mdm2-MdmX inh inactive.
Screening Cc1cccc([C@@H]2[C@@H]3C(=O)N(Cc4ccccc4)C(=O)[C@@H]3[C@]3(Cc4ccc(Cl)cc4)C(=O)N(c4ccc(Br)cc4)C(=O)N23)c1 returned Beta apoptosis inactive, Bfl-1 A1 inh inactive, aSyn UTR inh inactive, CSC inhib inactive, Mdm2-MdmX inh 90, Mdm2 MdmX conf 99 and Full FLuc ctr 49.
COc1ccc(C(C)=O)cc1CSc1nnc(-c2ccc(Cl)cc2)n1-c1ccccc1 was read as Beta apoptosis inactive, Bfl-1 A1 inh inactive, aSyn UTR inh inactive, CSC inhib inactive, Mdm2-MdmX inh 63.4, Mdm2 MdmX conf 48.9 and Full FLuc ctr inactive.
For COc1ccc(NC(=O)c2nc(S(=O)(=O)Cc3cccc(C)c3)ncc2Cl)c(OC)c1 the results were Beta apoptosis inactive, Bfl-1 A1 inh inactive, aSyn UTR inh 82, CSC inhib inactive, Mdm2-MdmX inh 85, Mdm2 MdmX conf 70 and Full FLuc ctr inactive.
`CCOc1cc2c(cc1/C=C/c1noc(C)c1[N+](=O)[O-])OC(C)C2` (centres undefined) gave Beta apoptosis inactive, Bfl-1 A1 inh inactive, aSyn UTR inh inactive, CSC inhib inactive and Mdm2-MdmX inh inactive.
For OC(CNCc1ccncc1)c1ccccc1 (centres undefined) the results were Bfl-1 A1 inh inactive, aSyn UTR inh inactive, CSC inhib inactive and Mdm2-MdmX inh inactive.
For Oc1[nH]c2ccc(Br)cc2c1N=NC(=S)NCC1CCCO1 (centres undefined) the results were Beta apoptosis inactive, Bfl-1 A1 inh inactive, aSyn UTR inh inactive, CSC inhib inactive, Mdm2-MdmX inh 68, Mdm2 MdmX conf 53 and Full FLuc ctr 48.
For COc1ccc(/C=C/C(=O)Nc2ccc3nc4n(c(=O)c3c2)CCCC4)cc1OC the results were Beta apoptosis inactive, Bfl-1 A1 inh inactive, aSyn UTR inh inactive, CSC inhib inactive, Mdm2-MdmX inh 60 and Mdm2 MdmX conf inactive.
Nc1nonc1-n1nnc(C(=O)N/N=C/c2cccc(Cl)c2)c1-c1cccs1 was read as Beta apoptosis inactive, Bfl-1 A1 inh inactive, aSyn UTR inh inactive, CSC inhib inactive and Mdm2-MdmX inh inactive.
